From PubChem BioAssay
Sampled rows, rich in hits. Any-hit rate of the full collection: about 19%.
CHX counter: affects cycloheximide protein synthesis inhibition readout, counter-screen; cell reporter, cycloheximide protein synthesis inhibition counterscreen; max response, %; actives 12% (n = 300,000); in the data active = max response mostly above about 13%, no sharp cut-off; inactive = mostly below about 14%; note: read at 38.3 µM for the half of the compounds with a filed dose; 0% is about no effect
Pf growth 48h: inhibits P. falciparum growth in the first generation, 48 h; Potency, µM (top dose mostly 28.7 µM), without a hit: at the top dose activity change, negative = inhibition, hits mostly inhibitors; AID 504832; P. falciparum luciferase growth in erythrocytes, 48 h; actives 5.9% (n = 310,000); note: potency is the fitted concentration of half-maximal effect; % is set by controls: 0 for no effect and ±100 for the full control effect
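Firefly luciferase activity from engineered P. falciparum reports growth; inhibitors lower the luminescent signal. Cultures contained 2% hematocrit erythrocytes at 0.1% final parasitemia.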
Lassa entry inh: Lassa virus entry inhibition; Potency, µM (series often up to 37.9 µM), for inactives: at the top dose activity change, negative = inhibition, actives largely listed as inhibitors; Lassa virus pseudotype entry inhibition, cell reporter; actives 1.2% (n = 300,000); AID 540256; calls by dose curve; tested in HEK293 cells; note: potency is the fitted concentration of half-maximal effect; % is set by controls: 0 for no effect and ±100 for the full control effect; nearly all actives have a fitted effect of over 50% in size
Pf growth 96h: P. falciparum growth inhibition at 96 hours; P. falciparum luciferase reporter growth, 96 h; actives 6.9% (n = 320,000); Potency, µM (doses to about 28.7 µM), inactives show top-dose activity change, negative = inhibition, most hits filed as inhibitors; note: potency is the fitted concentration of half-maximal effect; % is set by controls: 0 for no effect and ±100 for the full control effect
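Cell-based qHTS: luciferase-tagged P. falciparum in erythrocytes (2% hematocrit, 0.05% parasitemia final) incubated with compounds for 96 hours, 37 C, 5% CO2; luciferase detection reagent then added and luminescence measured.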
Shiga toxin inh: Shiga toxin inhibition; Vero cells, Shiga toxin protein synthesis inhibition reporter; inhibition, % at 38.7 µM; actives 9.2% (n = 290,000); AID 2315; in the data active = inhibition mostly above about 28%, no sharp cut-off; inactive = mostly below about 43%; note: 0% is about no effect
MARV entry inh: Marburg virus entry inhibition; Marburg virus pseudotyped entry inhibition, cell reporter; Potency, µM (top dose mostly 37.8 µM), inactives show top-dose activity change, negative = inhibition, hits mostly inhibitors; actives 1.8% (n = 300,000); calls by dose curve; tested in HEK293 cells; note: potency is the fitted concentration of half-maximal effect; % is set by controls: 0 for no effect and ±100 for the full control effect
The depositor's hits bear a star; ? = inconclusive; . = not tested or not shown; [ ] = remark or other dose. Unless noted, calls come from the whole dose curve; as a rule, active = well fitted inhibition curve with a large enough effect; inconclusive = small, poorly fitted or top-dose-only effect, or another doubt; inactive = no such curve, though single readings can be large or run the other way.

SMILES	CHX counter	Pf growth 48h	Lassa entry inh	Pf growth 96h	Shiga toxin inh	MARV entry inh
CC(C)C[C@H](NC(=O)c1nc[nH]c1C(=O)NC(c1ccccc1)c1ccccc1)C(=O)OCc1ccccc1	4.5	3.7µM*	.	2.94µM*	11.9	.
CCOc1ccccc1NC(=O)Nc1cccc(NC(C)=O)c1	-1.1	-11.4%	-12.9%[46.1 µM]	?	16.5	5.8%[46.1 µM]
CCCCn1c(SCC(N)=O)nc2sc3c(c2c1=O)CCC3	-1.1	-4.5%	.	?	0.6	.
O=C(O)c1ccc(N/N=C/C2=C(N3CCOCC3)C(=C\c3ccccc3)/CC2)cc1	37.6*	?	?	33.0%	74.4*	-6.8%
COc1cc(CN2CCN(Cc3ccc4cc(F)ccc4n3)CC2CCO)cc(OC)c1 (stereo not given)	0.2	1.3%	3.6%[46.1 µM]	?	-12.6	?
CCc1ccc(Nc2ccc(C(N)=O)cc2[N+](=O)[O-])cc1	1.4	15.5%	0.0%	5.5%	0.0	-12.1%
Cc1c(C(=O)N2CCN(c3ccccc3F)CC2)sc2nc(-c3ccccc3)cn12	-2.2	2.1%	-6.8%	1.85µM*	3.7	?
C/C(=N\OC(=O)c1ccc(C)cc1)c1sc(C)nc1C	31.9*	.	-2.0%	19.3%	32.9	25.2%
CCN(CC)S(=O)(=O)c1cc(NC(=O)c2ccc(-n3cncn3)c([N+](=O)[O-])c2)ccc1C	-2.1	13.1µM*	?	14.7µM*	26.0	?
C#CCOCCOCCOCCNc1nc(N2CCN(C(=O)CCCCCCCCCCNC(=O)Cn3cc(CCCCCN)nn3)CC2)nc(N2CCN(C(=O)CCCCCCCCCCNC(=O)[C@H](CO)n3cc(CCCCCN)nn3)CC2)n1	.	1.04µM*	.	2.94µM*	.	.
COc1cc2cc(C(=O)Nc3ccc4c(c3)OCCO4)[nH]c2cc1OC	47.1*	-1.4%	.	-12.4%	102.6*	.
FC(F)(F)c1cccc(CN2CCCCCC2)c1	-3.3	-0.3%	-0.8%	.	-8.2	16.4%
CC(C)N1CCN(Cc2c[nH]c3ccccc23)CC1CCO (stereo not given)	-3.5	17.6%	.	1.2%	13.5	.
CN(C)C(CNC(=O)CCc1nc2ccccc2s1)c1ccccc1 (stereo not given)	4.6	23.9%	-28.2%	4.4%	-3.3	?
O=C(O)CC(NC(=O)C12CC3CC(CC(C3)C1)C2)c1cccc(Cl)c1 (stereo not given)	-0.2	-24.7%	.	-8.2%	3.6	.
O=C(Nc1nnc(SCc2ccccc2)s1)c1cccc([N+](=O)[O-])c1	5.4	10.4%	25.4%	-2.4%	10.8	3.8%
COc1ccc2nc(NC(=O)c3cnccn3)sc2c1	31.4*	29.7%	?	.	119.0*	?
COc1ccccc1N1CCN(Cc2cccc(Br)c2)CC1	-3.1	-12.5%	.	?	9.2	.
C[C@H](NC(=O)c1nc[nH]c1C(=O)NC(c1ccccc1)c1ccccc1)C(=O)OCc1ccccc1	-5.7	10.4µM*	.	?	-6.8	.
COc1ccc(-n2c(C)cc(C(=O)COC(=O)c3ccc(O)cc3O)c2C)cc1	.	7.38µM*	.	11.7µM*	.	.
Cn1c(CC(=O)Nc2ccccc2C(F)(F)F)c(Sc2ccccc2)c2ccccc21	-3.3	14.7µM*	6.0%	0.0%	-4.2	?
CN1CCN(CC(=O)Nc2nc(-c3c[nH]c4ccccc34)cs2)CC1	22.2*	?	-15.3%	?	62.1*	?
COCCN(C(=O)CSc1nc2nc(C)cc(C)n2n1)c1c(N)n(Cc2ccccc2)c(=O)[nH]c1=O	-1.6	5.2%	-2.1%	27.9%	4.3	-6.5%[46.1 µM]
C=CCc1cccc2cc(C(=O)NCc3cccnc3)c(=O)oc12	0.2	8.2%	-13.9%	-1.7%	-5.8	4.8%
Cc1csc(NC(=O)C2CCCN(S(=O)(=O)c3cnc[nH]3)C2)n1 (stereo not given)	-3.6	.	.	11.7µM*	-19.6	.
SMILES	CHX counter	Pf growth 48h	Lassa entry inh	Pf growth 96h	Shiga toxin inh	MARV entry inh
CCOC(=O)Cn1cnc2c(nnn2-c2cccc(OC)c2)c1=O	18.5	3.0%	.	9.7%	4.4	.
COc1ccc(-c2cc(=O)[nH]c(=S)[nH]2)cc1	-3.3	1.0%	1.5%[46.1 µM]	?	-8.1	4.1%[46.1 µM]
O=C(N/N=C/c1cccc(Br)c1)c1ccc(Cn2cc(Br)cn2)o1	17.1	-11.3%	?	?	55.8*	-12.4%
COc1ccccc1NC(=O)Nc1ccc2c(c1)nnn2C	56.6*	.	-22.5%	9.28µM*	50.3*	-24.5%
CS(=O)(=O)NCc1nnc(SCc2ccccc2C(F)(F)F)o1	-2.3	?	-0.3%	-4.8%	-5.4	-23.9%
CCCC(=O)NC(c1ccco1)c1cc(Cl)c2cccnc2c1O (stereo not given)	-2.7	11.7µM*	?	.	-24.7	?
CCOC(=O)c1[nH]c(C)c(C(=O)NCCc2ccc(OC)cc2)c1C	-2.6	?	-11.5%	4.65µM*	-3.3	0.4%
c1ccc(N2CCOCCOCCOCCOCC2)cc1	2.0	-2.8%	1.2%	33.2%	3.9	-1.0%[46.1 µM]
